# An excerpt weighted towards active compounds, which were near 1.6% of everything screened.
# KCNQ2 enhance: KCNQ2 (rat) channel potentiation | O88943 | AID 2239 | CHO-K1 KCNQ2, FluxOR thallium flux fluorescence; stronger effect = higher value | hit rate 0.54% among 310,000 | B-score at 10 µM;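 active = fluorescence ratio B-score at least 3 SD of library B-scores, with initial fluorescence B-score within 3 of them, cut at about 5.3 in these data; same plate scores as AID 2156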;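 also: B-score of peak minus minimum over baseline fluorescence ratio after K+ and Tl+ stimulus; positive B-score means potentiation of KCNQ2 with more thallium influx and brighter signal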
# Target sequence (O88943 whole entry, looked up): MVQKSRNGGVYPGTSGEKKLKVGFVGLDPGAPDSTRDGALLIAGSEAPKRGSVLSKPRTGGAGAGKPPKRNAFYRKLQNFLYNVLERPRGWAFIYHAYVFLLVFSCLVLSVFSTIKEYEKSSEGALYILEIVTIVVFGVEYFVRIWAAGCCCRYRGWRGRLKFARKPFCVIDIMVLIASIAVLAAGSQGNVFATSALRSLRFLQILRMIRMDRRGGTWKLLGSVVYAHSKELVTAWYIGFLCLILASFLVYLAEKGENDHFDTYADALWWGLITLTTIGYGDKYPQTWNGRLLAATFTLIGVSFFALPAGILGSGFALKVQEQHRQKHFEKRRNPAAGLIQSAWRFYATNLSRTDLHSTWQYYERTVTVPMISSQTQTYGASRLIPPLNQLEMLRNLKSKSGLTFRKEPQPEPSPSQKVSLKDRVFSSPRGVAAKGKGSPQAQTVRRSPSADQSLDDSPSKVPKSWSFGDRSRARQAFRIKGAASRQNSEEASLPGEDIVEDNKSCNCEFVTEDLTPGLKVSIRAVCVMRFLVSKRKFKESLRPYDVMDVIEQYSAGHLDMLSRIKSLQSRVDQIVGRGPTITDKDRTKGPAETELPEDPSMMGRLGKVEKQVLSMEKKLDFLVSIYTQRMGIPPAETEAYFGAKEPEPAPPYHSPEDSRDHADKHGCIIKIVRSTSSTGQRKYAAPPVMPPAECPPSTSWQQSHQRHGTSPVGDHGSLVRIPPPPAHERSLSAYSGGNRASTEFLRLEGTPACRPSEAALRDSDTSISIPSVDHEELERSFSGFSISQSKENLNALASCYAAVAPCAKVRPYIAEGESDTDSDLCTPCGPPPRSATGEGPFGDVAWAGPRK
# KCNQ2 block: inhibitors of rat KCNQ2 potassium channel; CHO-K1 KCNQ2, FluxOR thallium flux, 20 min; stronger effect = lower value; B-score at 10 µM; hit rate 1.1% among 310,000;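 active = fluorescence ratio B-score at most minus 3 library SDs, with starting brightness B-score within 2 library SDs, cut at about -5.5 in these data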
# * = called active by the depositor; i = inactive; . = not tested or not shown.
SMILES,KCNQ2 enhance,KCNQ2 block
CC1(C)C(C=C(Cl)Cl)C1C(=O)N1CCN(c2ccccc2)CC1 (centres undefined),-5.7,-5.7*
O=C(COc1ccc2c(c1)oc(=O)c1ccccc12)NC(Cc1ccc(Cl)cc1)C(=O)O (centres undefined),0.2,i
COC(=O)c1ccccc1S(=O)(=O)N1CCC(C(=O)OCc2cccc(OC)c2OC)CC1,0.21,i
Cc1ccc(C(=O)NCC(=O)OCC(=O)Nc2ccccc2C#N)s1,.,i
CCc1ccccc1NC(=O)CCNC(=O)Cn1ccc2ccccc2c1=O,.,i
Cc1noc(C)c1COC(=O)CCOc1ccccc1,1.1,i
Cc1ccccc1NC(=O)OCCN1CCN(Cc2ccccc2)CCC1=O,-6.3,-6.3*
CCCCSc1nc(NCc2ccco2)c2c3c(sc2n1)COC(C)(C)C3,.,i
COCCN1C(=O)/C(=C/c2ccc(Oc3ccc([N+](=O)[O-])cn3)c(OC)c2)SC1=Nc1ccccc1,-6.9,-6.9*
COc1ccc(-c2csc3ncnc(N4CCN(c5cccc(Cl)c5)CC4)c23)cc1,-6.1,-6.1*
Cc1ccc(CN2CCN(/N=C/c3cccn3C)CC2)c(C)c1,.,i
COc1ccc(CNC(=O)c2ccc(Cn3cc(Br)cn3)o2)cc1,0.58,i
CC(C)Cc1cc(C(=O)N(C)C2CCCN(Cc3ccccc3F)C2)n(C)n1 (centres undefined),.,i
COc1cc(/C=C(/C(=O)c2cccs2)c2nc3ccccc3[nH]2)ccc1O,-7.6,-7.6*
O=C(COC(=O)c1cccc(Cl)c1)NCCN1C(=O)CSC1=O,0.05,i
CCCCc1nnc(NC(=O)CSCc2cc(=O)n3cc(C)sc3n2)s1,0.08,i
C=CCS(=O)(=O)N1CCCC(Cc2ccccc2C)(C(=O)OCC)C1 (centres undefined),0.25,i
CN1CCCC(OC(=O)c2ccccc2Br)C1 (centres undefined),0.08,i
O=c1[nH]c(=S)[nH]c2sc3c(c12)CCCCCC3,1.6,i
CC1=CC(C)(C)n2c(O)c(N=N)c3c(C)c(C)cc1c32,-6.6,-6.6*
CCCCN1CC(=O)N2[C@H](c3ccc(OC)cc3)[C@@H]3C(=O)N(CC)C(=O)[C@@H]3[C@]2(C)C1=O,.,i
Cc1cccc(OCCSc2nc3ccccc3n2CCC(=O)O)c1,.,i
Cc1cc(C(=O)Nc2ccccc2C)c2ccccc2n1,.,i
CN(C)c1ncc(C2=C(Cl)C(=O)C(N3CCCC3)=C(Cl)C2=O)s1,-8.6,-8.6*
Cc1ccc(C)c(N(CC(=O)NC2CCCC2)C(=O)c2oc(C(C)(C)C)cc2C)c1,-6.6,-6.6*
SMILES,KCNQ2 enhance,KCNQ2 block
O=C(c1cc(-c2ccc(Br)cc2)nc2ccccc12)N1CCC1,-6.4,-6.4*
COC(=O)c1ccc(CN(C)S(=O)(=O)c2cccs2)cc1,.,i
CCOc1ccccc1NC(=O)COC(=O)C1CC(=O)N(c2c(C)cccc2C)C1 (centres undefined),.,i
Cc1cc(S(=O)(=O)c2ccc([N+](=O)[O-])cn2)ccc1Br,.,i
Clc1ccc(COc2cccc(CNCc3ccncc3)c2)cc1,.,i
CN1C(=O)[C@H]2[C@@H](/C=C/c3ccccc3)N3C(=O)CN(CCO)C(=O)[C@@]3(C)[C@H]2C1=O,0.24,i
CCOc1ccc(/C=N/Nc2nc(C)cs2)c(O)c1,.,i
O=[N+]([O-])c1ccccc1S(=O)(=O)N1CCCc2ccccc21,.,i
COC(=O)C1CCCN1C(=O)COc1ccc(Br)cc1Cl (centres undefined),6.6*,i
COCCCNC(=O)CC1C(=O)N(Cc2ccccc2)C(C)c2nc3ccccc3n21 (centres undefined),.,i
CCN(CC)c1ccc(C(=O)Nc2ccccc2)cc1[N+](=O)[O-],1.6,i
CCOc1c(Cl)cc(C(=O)Nc2ccccc2-c2ccccc2)cc1Cl,.,i
CCOc1ccc(N(C(=O)CNS(=O)(=O)c2ccccc2)C(CC)C(=O)NCc2ccco2)cc1 (centres undefined),1.5,i
O=C(CCc1ccccc1)N/N=C/c1cccc([N+](=O)[O-])c1,2.2,i
CC1CCN(c2oc(Cc3cccc4ccccc34)nc2C#N)CC1,-5.9,-5.9*
CCCn1c(NCc2cccc(OC)c2O)nc2ccccc21,.,i
COc1ccccc1CNC(=O)C1(c2ccc(Cl)cc2)CC1,-5.7,-5.7*
O=C(OCc1ccccc1Cl)c1cccnc1Cl,.,i
CCCn1c(N)c(N(CCOC)C(=O)Cc2ccc(S(=O)(=O)N3CCOCC3)s2)c(=O)[nH]c1=O,.,i
CC(C)N(Cc1nc(-c2ccc(Cl)cc2)no1)C(=O)C(c1ccccc1)c1ccccc1,-6.2,-6.2*
Cc1nn(C)cc1S(=O)(=O)Nc1ccc(F)c(F)c1,.,i
Cc1cccc(COCC(Cc2ccccc2)N2CCN(C(=O)c3cccc(C)c3)CCC2=O)c1 (centres undefined),-5.8,-5.8*
O=S(=O)(NC(=NCc1ccccc1)c1ccccc1)c1ccc(Br)cc1,0.12,i
O=C(CSC1CCCCC1)Nc1ccccc1Br,6.9*,i
C=CCn1c(CSCc2ccc(Cl)cc2)nnc1SCC(=O)NCc1ccccc1,-6.5,-6.5*
SMILES,KCNQ2 enhance,KCNQ2 block
COc1ccc(CN2CCNC(=O)C2CC(=O)NC2CCCC2)c(C)c1C (centres undefined),0.46,i
O=c1c2ccccc2nc(-c2ccco2)n1Cc1ccccc1,.,i
COc1ccc(N2CCN(c3nc4ccccc4n3CC(=O)c3ccccc3)CC2)cc1,-6.3,-6.3*
CC(=N\NC(=O)c1ccccc1)/C(=N/O)C(=O)Nc1ccccc1,.,i
CC(C)(C)OC(=O)NCCCCCc1nnc(SCc2ccc(F)cc2)o1,.,i
Cc1cc2c(ncn2C)c(NS(=O)(=O)c2ccc(F)cc2)c1C,0.03,i
Cc1ccccc1OCc1nc2ccccc2c(=O)n1/N=C/c1cn[nH]c1-c1ccccc1,.,i
COc1ccc(N2C(=O)C3C(c4ccc(C(=O)O)cc4)NC(Cc4ccccc4)(C(=O)O)C3C2=O)c([N+](=O)[O-])c1 (centres undefined),0.55,i
Cn1c(CNc2nc3ccccc3n2C)nc2ccccc21,.,i
O=C(NCc1ccco1)Nc1ccc2snnc2c1,6.1*,i
COc1ccccc1N1CCN(/N=C/c2ccc(Cl)c([N+](=O)[O-])c2)CC1,-6.1,-6.1*
CCCCn1c(N)c(N(CC(C)C)C(=O)c2cc(S(=O)(=O)N3CCOCC3)ccc2Cl)c(=O)[nH]c1=O,0.8,i
N#Cc1ccc(C(=O)NC23CC4CC(CC(C4)C2)C3)cc1,.,i
Cc1ccc2c(c1)cc(CN(Cc1ccco1)C(=O)N1CCOCC1)c1nnnn12,-8.8,-8.8*
Cc1ccc(N(Cc2ccccc2)C(=O)c2cccc(S(=O)(=O)N3CC(C)OC(C)C3)c2)cc1 (centres undefined),0.29,i
CC(C)CN1CCC(=O)N([C@H](CSc2ccccc2)Cc2ccccc2)CC1,-5.7,-5.7*
COc1ccc(CCNC(=O)CSc2cccc3cccnc23)cc1OC,-6.3,-6.3*
Cc1ccc(S(=O)(=O)NC2c3cccc4cccc(c34)C2Sc2n[nH]c(N)n2)cc1 (centres undefined),.,i
CC1CCCCN1C(=O)c1c(Cl)cnn1C (centres undefined),.,i
